# Where a chain is given by its changes, count along the chain named.
# How the values were obtained:
# Assay in all cases: yeast three-hybrid, YBZ-1, SC-Leu-His + 0.5 mM 3-AT, 4 days
# Details in all cases: tags: N-Gal4 AD-HA kept; label: inside an RPR1-promoter hybrid RNA with tandem MS2 sites; ssRNA
# PUM1 PUF domain R3-RCW = PUM1 PUF domain R3-RCW (Homo sapiens, UniProt Q14671 828-1176, C935R;R936C;Q939W)
# How it was run: (§1)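 Matching RNA elements and Pumilio-1 PUF domain libraries, randomized at the three base-contacting residues of every repeat, were co-expressed from a centromeric plasmid in strain YBZ-1 (LexA–MS2 coat fusion, HIS3 reporter). The repeat regions were PCR-amplified and Illumina-sequenced from cells grown four days on SC-Leu (input) or SC-Leu-His + 0.5 mM 3-AT (selection). The interaction score is the log change in variant frequency from input to selection. It is computed in log2, with a pseudocount of 1 for absent variants.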
# PUM1 PUF domain R3-IYD = PUM1 PUF domain R3-IYD (Homo sapiens, UniProt Q14671 828-1176, C935I;R936Y;Q939D)
# How it was run: as §1
# PUM1 PUF domain R3-MWY = PUM1 PUF domain R3-MWY (Homo sapiens, UniProt Q14671 828-1176, C935M;R936W;Q939Y)
# How it was run: as §1
# PUM1 PUF domain R8-KHC = PUM1 PUF domain R8-KHC (Homo sapiens, UniProt Q14671 828-1176, N1122K;Y1123H;Q1126C)
# How it was run: as §1
# PUM1 PUF domain R8-KHL = PUM1 PUF domain R8-KHL (Homo sapiens, UniProt Q14671 828-1176, N1122K;Y1123H;Q1126L)
# How it was run: as §1
# PUM1 PUF domain R7-RGG = PUM1 PUF domain R7-RGG (Homo sapiens, UniProt Q14671 828-1176, S1079R;N1080G;E1083G)
# How it was run: as §1
# PUM1 PUF domain R3-WCA = PUM1 PUF domain R3-WCA (Homo sapiens, UniProt Q14671 828-1176, C935W;R936C;Q939A)
# How it was run: as §1
# PUM1 PUF domain R5-HRR = PUM1 PUF domain R5-HRR (Homo sapiens, UniProt Q14671 828-1176, C1007H;Q1011R)
# How it was run: as §1
# PUM1 PUF domain R6-TFA = molecular target: T1, PUM1 PUF domain R6-TFA (Homo sapiens, UniProt Q14671 828-1176, N1043T;Y1044F;Q1047A)
# T1 sequence: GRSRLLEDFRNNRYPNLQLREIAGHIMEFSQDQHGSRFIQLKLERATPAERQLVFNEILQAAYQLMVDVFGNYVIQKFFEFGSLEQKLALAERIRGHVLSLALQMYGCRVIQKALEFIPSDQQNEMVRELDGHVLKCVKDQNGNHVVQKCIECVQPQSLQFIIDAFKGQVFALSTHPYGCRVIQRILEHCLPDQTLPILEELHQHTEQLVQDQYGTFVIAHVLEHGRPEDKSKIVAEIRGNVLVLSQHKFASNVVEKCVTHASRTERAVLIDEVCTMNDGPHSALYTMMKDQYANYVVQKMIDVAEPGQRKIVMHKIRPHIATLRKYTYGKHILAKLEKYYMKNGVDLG
# How it was run: as §1
# PUM1 PUF domain R4-RHL = PUM1 PUF domain R4-RHL (Homo sapiens, UniProt Q14671 828-1176, N971R;Q975L)
# How it was run: as §1
# PUM1 PUF domain R3-GPW = PUM1 PUF domain R3-GPW (Homo sapiens, UniProt Q14671 828-1176, C935G;R936P;Q939W)
# How it was run: as §1
# PUM1 PUF domain R6-RYT = molecular target: T2, PUM1 PUF domain R6-RYT (Homo sapiens, UniProt Q14671 828-1176, N1043R;Q1047T)
# T2 sequence: T1 sequence with T216R, F217Y, A220T
# How it was run: as §1
# PUM1 PUF domain R4-RRY = PUM1 PUF domain R4-RRY (Homo sapiens, UniProt Q14671 828-1176, N971R;H972R;Q975Y)
# How it was run: as §1
# PUM1 PUF domain R3-EFV = PUM1 PUF domain R3-EFV (Homo sapiens, UniProt Q14671 828-1176, C935E;R936F;Q939V)
# How it was run: as §1
# PUM1 PUF domain R5-LYV = PUM1 PUF domain R5-LYV (Homo sapiens, UniProt Q14671 828-1176, C1007L;R1008Y;Q1011V)
# How it was run: as §1
# PUM1 PUF domain R5-KRV = PUM1 PUF domain R5-KRV (Homo sapiens, UniProt Q14671 828-1176, C1007K;Q1011V)
# How it was run: as §1
# PUM1 PUF domain R1-YVK = PUM1 PUF domain R1-YVK (Homo sapiens, UniProt Q14671 828-1176, S863Y;R864V;Q867K)
# How it was run: as §1
# PUM1 PUF domain R1-RST = PUM1 PUF domain R1-RST (Homo sapiens, UniProt Q14671 828-1176, S863R;R864S;Q867T)
# How it was run: as §1
# PUM1 PUF domain R5-QTI = PUM1 PUF domain R5-QTI (Homo sapiens, UniProt Q14671 828-1176, C1007Q;R1008T;Q1011I)
# How it was run: as §1
# PUM1 PUF domain R1-RRN = PUM1 PUF domain R1-RRN (Homo sapiens, UniProt Q14671 828-1176, S863R;Q867N)
# How it was run: as §1
sequence,measurement,setting,value
GGCUAGAACUAGUGGAUCCCCCGGCGCCCGGCGGCUCGAGCCCGGGUAAGUGUAAUUAGUCUGCAUGCCGCCGGGCGCCAUGCCUGCAGGUCGACUCUAGAAAACAUG,binding signal,PUM1 PUF domain R3-RCW,3.79 log2 enrichment (interaction score)
same,binding signal,PUM1 PUF domain R3-IYD,2.12 log2 enrichment (interaction score)
same,binding signal,PUM1 PUF domain R3-MWY,3.31 log2 enrichment (interaction score)
GGCUAGAACUAGUGGAUCCCCCGGCGCCCGGCGGCUCGAGCCCGGGUAAGCGUAAAUAGUCUGCAUGCCGCCGGGCGCCAUGCCUGCAGGUCGACUCUAGAAAACAUG,binding signal,PUM1 PUF domain R8-KHC,5.19 log2 enrichment (interaction score)
same,binding signal,PUM1 PUF domain R8-KHL,5.8 log2 enrichment (interaction score)
GGCUAGAACUAGUGGAUCCCCCGGCGCCCGGCGGCUCGAGCCCGGGUAAGUCUAAAUAGUCUGCAUGCCGCCGGGCGCCAUGCCUGCAGGUCGACUCUAGAAAACAUG,binding signal,PUM1 PUF domain R7-RGG,1.37 log2 enrichment (interaction score)
GGCUAGAACUAGUGGAUCCCCCGGCGCCCGGCGGCUCGAGCCCGGGUAAGUGUAAGUAGUCUGCAUGCCGCCGGGCGCCAUGCCUGCAGGUCGACUCUAGAAAACAUG,binding signal,PUM1 PUF domain R3-RCW,3 log2 enrichment (interaction score)
same,binding signal,PUM1 PUF domain R3-WCA,3.27 log2 enrichment (interaction score)
GGCUAGAACUAGUGGAUCCCCCGGCGCCCGGCGGCUCGAGCCCGGGUAAGUGUAAAUAGUCUGCAUGCCGCCGGGCGCCAUGCCUGCAGGUCGACUCUAGAAAACAUG,binding signal,PUM1 PUF domain R5-HRR,1.38 log2 enrichment (interaction score)
same,binding signal,PUM1 PUF domain R6-TFA,3.93 log2 enrichment (interaction score)
same,binding signal,PUM1 PUF domain R4-RHL,3.62 log2 enrichment (interaction score)
same,binding signal,PUM1 PUF domain R3-IYD,3.08 log2 enrichment (interaction score)
same,binding signal,PUM1 PUF domain R3-GPW,4.04 log2 enrichment (interaction score)
same,binding signal,PUM1 PUF domain R6-RYT,2.71 log2 enrichment (interaction score)
same,binding signal,PUM1 PUF domain R4-RRY,2.87 log2 enrichment (interaction score)
same,binding signal,PUM1 PUF domain R3-EFV,3.71 log2 enrichment (interaction score)
same,binding signal,PUM1 PUF domain R5-LYV,3.28 log2 enrichment (interaction score)
same,binding signal,PUM1 PUF domain R8-KHL,4.75 log2 enrichment (interaction score)
GGCUAGAACUAGUGGAUCCCCCGGCGCCCGGCGGCUCGAGCCCGGGUAAGUGUUAAUAGUCUGCAUGCCGCCGGGCGCCAUGCCUGCAGGUCGACUCUAGAAAACAUG,binding signal,PUM1 PUF domain R5-HRR,4.62 log2 enrichment (interaction score)
GGCUAGAACUAGUGGAUCCCCCGGCGCCCGGCGGCUCGAGCCCGGGUAAGUGUCAAUAGUCUGCAUGCCGCCGGGCGCCAUGCCUGCAGGUCGACUCUAGAAAACAUG,binding signal,PUM1 PUF domain R5-HRR,2.4 log2 enrichment (interaction score)
same,binding signal,PUM1 PUF domain R5-KRV,4.1 log2 enrichment (interaction score)
GGCUAGAACUAGUGGAUCCCCCGGCGCCCGGCGGCUCGAGCCCGGGUAAGUUUAAAUAGUCUGCAUGCCGCCGGGCGCCAUGCCUGCAGGUCGACUCUAGAAAACAUG,binding signal,PUM1 PUF domain R7-RGG,3.65 log2 enrichment (interaction score)
GGCUAGAACUAGUGGAUCCCCCGGCGCCCGGCGGCUCGAGCCCGGGUAAGUGUAAAUUGUCUGCAUGCCGCCGGGCGCCAUGCCUGCAGGUCGACUCUAGAAAACAUG,binding signal,PUM1 PUF domain R1-YVK,2.55 log2 enrichment (interaction score)
same,binding signal,PUM1 PUF domain R1-RST,3.88 log2 enrichment (interaction score)
GGCUAGAACUAGUGGAUCCCCCGGCGCCCGGCGGCUCGAGCCCGGGUAAGUGUGAAUAGUCUGCAUGCCGCCGGGCGCCAUGCCUGCAGGUCGACUCUAGAAAACAUG,binding signal,PUM1 PUF domain R5-QTI,3.11 log2 enrichment (interaction score)
GGCUAGAACUAGUGGAUCCCCCGGCGCCCGGCGGCUCGAGCCCGGGUAAGUGUAAAUGGUCUGCAUGCCGCCGGGCGCCAUGCCUGCAGGUCGACUCUAGAAAACAUG,binding signal,PUM1 PUF domain R1-RRN,2.89 log2 enrichment (interaction score)
same,binding signal,PUM1 PUF domain R1-RST,2.92 log2 enrichment (interaction score)
GGCUAGAACUAGUGGAUCCCCCGGCGCCCGGCGGCUCGAGCCCGGGUAAGUGUAAAUCGUCUGCAUGCCGCCGGGCGCCAUGCCUGCAGGUCGACUCUAGAAAACAUG,binding signal,PUM1 PUF domain R1-RRN,5.26 log2 enrichment (interaction score)
same,binding signal,PUM1 PUF domain R1-YVK,1.62 log2 enrichment (interaction score)
same,binding signal,PUM1 PUF domain R1-RST,5.18 log2 enrichment (interaction score)

# Reference: article PMC8384837, “Expanding the binding specificity for RNA recognition by a PUF domain”
